Results on 24 compounds are retold here after PubChem BioAssay (Tox21).

The source made the active and inactive calls. Unless noted, calls come from the whole dose curve; as a rule, active = well fitted curve in the direction sought with a large enough effect in the repeat runs; inconclusive = weak or mixed curves; inactive = no such curve, though single readings can be large; an effect the other way counts as inactive or inconclusive. Positions of bridges follow the written chain, without caps; N, C: chain ends. Residues, ends and D or L forms follow the SMILES beside them.

Test [1] is described as follows: qHTS assay to identify small molecule antagonists of the thyroid receptor (TR) signaling pathway (AID 743065). Note: nearly all actives have a fitted effect of over 55% in size. Note: potency is the fitted concentration of half-maximal effect. A digest of the protocol: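 GH3.TRE-Luc rat pituitary cells carrying two TR response elements driving luciferase were plated for 4 h, given compound plus 1 nM T3 (final), and incubated 23.5 h at 37 C. ONE-Glo luminescence measured reporter inhibition; CellTiter-Fluor fluorescence tracked cytotoxicity.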
(In general: qHTS replaces the single test concentration by a dilution series.)

In test [2] the test system is thyroid hormone receptor (rat, GH3 cells). Put plainly: qHTS assay to identify small molecule agonists of the thyroid receptor (TR) signaling pathway (AID 743066; calls by dose curve).
Test [3] has as its target Estrogen receptor (Homo sapiens) (UniProt P03372). Put plainly: qHTS assay to identify small molecule antagonists of the estrogen receptor alpha (ER-alpha) signaling pathway (AID 743069; active = well fitted curve in the direction sought with a large enough effect in the signal ratio in the repeat runs, not every such curve was filed as active; inconclusive = weak or mixed curves, or effect the other way; inactive = no such curve, though single readings can be large or run the other way; the % refers to the signal ratio; note: potency is the fitted concentration of half-maximal effect). An outline of the steps: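 A 17beta-estradiol challenge was applied right after compound transfer to ER-alpha-UAS-bla HEK293 cells previously kept in charcoal-stripped serum. Plates stood 18 hr at 37C and 5% CO2; fluorescence was read following 2 hr FRET substrate loading at room temperature.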

Test [4] in a line: qHTS assay to identify small molecule antagonists of the estrogen receptor alpha (ER-alpha) signaling pathway - cell viability counter screen (AID 743074; calls by dose curve;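 note: HEK293 cells carrying ER-alpha-UAS-bla reporter stimulated with 17beta-estradiol; nearly all actives have a fitted effect of over 45% in size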; note: potency is the fitted concentration of half-maximal effect).
Test [5] has as its target Estrogen receptor (Homo sapiens) (UniProt P03372). Put plainly: qHTS assay to identify small molecule agonists of the estrogen receptor alpha (ER-alpha) signaling pathway (AID 743075; calls by dose curve;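 note: HEK293 GripTite cells with ER-alpha and UAS-driven beta-lactamase reporter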; note: potency is the fitted concentration of half-maximal effect).
Test [6] shares this target. The test can be described thus: qHTS assay to identify small molecule agonists of the estrogen receptor alpha (ER-alpha) signaling pathway using the BG1 cell line (AID 743079). Note: nearly all actives have a fitted effect of over 20% in size. Note: potency is the fitted concentration of half-maximal effect. Conditions: BG1Luc4E2 cells, ERE-luciferase agonist, 22 h; activation: at 70.3 µM (top of the series).
Test [7] can be described thus: qHTS assay to identify small molecule antagonists of the estrogen receptor alpha (ER-alpha) signaling pathway using the BG1 cell line (AID 743080; calls by dose curve; note: nearly all actives have a fitted effect of over 25% in size; note: potency is the fitted concentration of half-maximal effect). An outline of the steps:
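Antagonist mode: compounds in DMSO were pinned onto BG1-Luc-4E2 cells alongside 17beta-estradiol agonist, incubated 21.5 h, and ERE-driven luciferase measured with ONE-Glo. Cytotoxicity was multiplexed using CellTiter-Fluor fluorescence.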

The nature of test [8]: qHTS assay to identify small molecule antagonists of the estrogen receptor alpha (ER-alpha) signaling pathway using the BG1 cell line - cell viability counter screen (AID 743081).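 Note: compound given together with 17beta-estradiol as the ER stimulus; nearly all actives have a fitted effect of over 45% in size.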
The target in the next test is Aromatase (Homo sapiens) (UniProt P11511). The test can be described thus: qHTS assay to identify aromatase inhibitors (AID 743083). Note: nearly all actives have a fitted effect of over 55% in size. Note: potency is the fitted concentration of half-maximal effect.
Sequence of Aromatase (Homo sapiens) (P11511 whole entry, looked up): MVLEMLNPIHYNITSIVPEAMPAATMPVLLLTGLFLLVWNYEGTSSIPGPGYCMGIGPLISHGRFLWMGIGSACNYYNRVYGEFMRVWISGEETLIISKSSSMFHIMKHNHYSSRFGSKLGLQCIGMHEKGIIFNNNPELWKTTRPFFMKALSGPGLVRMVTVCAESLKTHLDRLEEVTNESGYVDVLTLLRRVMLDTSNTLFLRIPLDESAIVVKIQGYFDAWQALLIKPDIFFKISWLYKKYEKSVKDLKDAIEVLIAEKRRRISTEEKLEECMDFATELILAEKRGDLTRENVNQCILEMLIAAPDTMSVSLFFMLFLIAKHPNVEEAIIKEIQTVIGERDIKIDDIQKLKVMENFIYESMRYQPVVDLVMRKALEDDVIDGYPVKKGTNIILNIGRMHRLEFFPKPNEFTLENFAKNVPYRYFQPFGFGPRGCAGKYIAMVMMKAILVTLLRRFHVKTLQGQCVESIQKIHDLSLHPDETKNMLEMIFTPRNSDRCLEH
The nature of test [9]: qHTS assay to identify small molecule antagonists of the thyroid receptor (TR) signaling pathway - cell viability counter screen (AID 743064). Note: nearly all actives have a fitted effect of over 50% in size. Note: potency is the fitted concentration of half-maximal effect. A digest of the protocol: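 GH3.TRE-Luc rat pituitary cells dosed after 4 hr plating, co-stimulated with T3 at 1 nM final, incubated 23.5 h at 37 C. Viability measured in the same wells by CellTiter-Fluor fluorescence after 30 min further at 37 C.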
% is set by controls: 0 for no effect and ±100 for the full control effect.

Sequence of Estrogen receptor (Homo sapiens) (P03372 whole entry, looked up): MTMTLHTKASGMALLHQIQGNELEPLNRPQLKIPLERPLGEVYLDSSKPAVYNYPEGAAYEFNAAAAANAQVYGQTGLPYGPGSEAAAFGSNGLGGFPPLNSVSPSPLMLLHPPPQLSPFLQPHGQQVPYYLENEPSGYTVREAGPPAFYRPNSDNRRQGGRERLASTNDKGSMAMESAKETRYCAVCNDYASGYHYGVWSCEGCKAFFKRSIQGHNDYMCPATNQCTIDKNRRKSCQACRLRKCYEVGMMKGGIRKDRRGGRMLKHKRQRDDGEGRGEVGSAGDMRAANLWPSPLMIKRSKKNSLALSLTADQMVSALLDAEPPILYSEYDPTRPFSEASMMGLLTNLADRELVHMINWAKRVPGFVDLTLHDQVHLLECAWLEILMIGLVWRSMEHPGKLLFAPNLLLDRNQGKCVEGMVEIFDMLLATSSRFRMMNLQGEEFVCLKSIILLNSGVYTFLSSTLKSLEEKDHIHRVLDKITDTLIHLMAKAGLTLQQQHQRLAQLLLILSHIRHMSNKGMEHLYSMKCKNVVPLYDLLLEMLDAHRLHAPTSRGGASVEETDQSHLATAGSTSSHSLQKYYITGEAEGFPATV

For `COC(=O)[C@H]1[C@H]2C[C@@H]3c4[nH]c5cc(OC)ccc5c4CCN3C[C@H]2C[C@H](OC)[C@@H]1OC`, the Potency entry in [1], in test [2], in [3], in test [4], in test [5] and in test [6] was “inactive” in each case. The Potency entry (in test [7]; in test [8]; in the test with Aromatase (Homo sapiens)) was “inactive” throughout.

For the compound `COC(=O)CCC[N+](C)(C)C`, the Potency entry (in [9]; in test [4]; in test [8]; with Aromatase (Homo sapiens)) was “inactive” throughout.

Consider `C=C1C(=O)O[C@H]2[C@H]1CC/C(C)=C\CC[C@@]1(C)O[C@@H]21`, for which the Potency in test [9] is 8.41 µM (active); with Aromatase (Homo sapiens), 21.1 µM (active). Further, the Potency result in test [3], in [4], in test [7] and in [8] was “inactive” throughout.

Consider `Nc1nc2c(c(=O)[nH]1)N(C=O)C(CNc1ccc(C(=O)N[C@@H](CCC(=O)O)C(=O)O)cc1)CN2` (stereo partly drawn), for which the Potency result (in test [9]; in test [4]; in [8]; with Aromatase (Homo sapiens)) was “inactive” throughout.

Take `COC1=C(C(=O)O)N2C(=O)[C@@H](NC(=O)[C@H](N)C3=CCC=CC3)[C@H]2SC1`: the Potency entry in test [9], in test [3], in test [5], in test [6], in [7] and in test [8] was “inactive” in each case. In addition, the Potency entry with Aromatase (Homo sapiens) was “inactive”.

Turning to `CC(C)(C)NCC(O)c1ccc(O)c(CO)n1` (stereo not drawn), the Potency result in test [1], in test [2], in [4] and in test [8] was “inactive” each time.

For `O=C(CCCN1CCC(n2c(=S)[nH]c3ccccc32)CC1)c1ccc(F)cc1`, in test [1], the Potency is 26.6 µM (active). Further, the Potency result in [4] and in [5] was “inactive” in each case.

`CC1=C(C(=O)OCCN(Cc2ccccc2)c2ccccc2)C(c2cccc([N+](=O)[O-])c2)C(P2(=O)OCC(C)(C)CO2)=C(C)N1` (stereo not drawn): the Potency in [1] was 13.3 µM (active). Also, the Potency result in test [2], in test [4], in test [5], in test [6], in test [7] and in test [8] was “inactive” throughout.

For the compound `CCC(=O)Oc1ccc2c(c1)CC[C@@H]1[C@@H]2CC[C@]2(C)[C@@H](OC(=O)CC)CC[C@@H]12`, the Potency result in test [1], in test [2], in test [4], in [7] and in [8] was “inactive” in each case. The activation in test [6] is 99.5% (active).

Turning to `NCCCC[C@H](NC(=O)[C@@H]1CCCN1C(=O)[C@@H]1CSSC[C@H](NC(=O)CNC(=O)CNC(=O)CN)C(=O)N[C@@H](Cc2ccc(O)cc2)C(=O)N[C@@H](Cc2ccccc2)C(=O)N[C@@H](CCC(N)=O)C(=O)N[C@@H](CC(N)=O)C(=O)N1)C(=O)NCC(N)=O` (H-GGGCYFQNCPKG-NH2; disulfide 4-9), the Potency entry (in test [1]; in [2]; in test [4]; in the test with Aromatase (Homo sapiens)) was “inactive” in each case.

Take `Cc1cc(C)c(NC(=O)C[C@H](CC(=O)O)c2cccc3ccccc23)c(C(=O)N2CCC3(CCCC3)CC2)c1`: the Potency entry in test [1], in test [2], in test [3], in test [5], in test [7] and in test [8] was “inactive” throughout. For the same compound, the Potency result with Aromatase (Homo sapiens) is “inactive”. Also, the Potency in [6] was 29.8 µM (active).

`CC(C)(C)NC(=O)[C@H]1CC[C@H]2[C@@H]3CC=C4C=C(C(=O)O)CC[C@]4(C)[C@H]3CC[C@]12C`: the Potency result in [1], in test [2], in test [3], in test [5], in test [6] and in [7] was “inactive” each time. In the test with Aromatase (Homo sapiens), the Potency entry was “inactive”.

For the compound `CCC(=O)O[C@H]1CC[C@H]2[C@@H]3CCc4cc(O)ccc4[C@H]3CC[C@]12C`, the results for the Potency in [1] and in test [5] were 26.6 µM (active) and 0.0013 µM [inconclusive] (active), respectively. Moreover, the Potency result (in [4]; in test [7]; in test [8]; in the test with Aromatase (Homo sapiens)) was “inactive” each time. In addition, in test [6], the activation is 52.2% (active).

For the compound `CC(CC(c1ccccc1)c1ccccc1)NC(C)(C)C` (stereo not drawn), the Potency in test [1] is 21.1 µM (active). The Potency result (in [2]; in test [5]; in [6]; with Aromatase (Homo sapiens)) was “inactive” throughout.

In the case of `CC(=O)O[C@]1(C(C)=O)CC[C@H]2[C@@H]3CCC4=CC(=O)CC[C@]4(C)[C@@]3(F)[C@@H](O)C[C@@]21C`, the Potency entry (in test [1]; in test [2]; in test [4]; in test [8]; with Aromatase (Homo sapiens)) was “inactive” each time. Also, the Potency in test [6] was 2.66 µM (active).

Consider `NCCC[C@H](N)C(=O)O`, for which the Potency result in test [1], in [2], in test [3], in test [5], in [6] and in test [7] was “inactive” in each case. Moreover, the Potency result in the test with Aromatase (Homo sapiens) was “inactive”.

`O=C(OC1C[C@@H]2CC3C[C@H](C1)N2CC3=O)c1c[nH]c2ccccc12` (stereo partly drawn): in test [1], the Potency was 29.8 µM (active). For the same compound, the Potency result (in test [3]; in test [4]; in [5]; in test [6]; with Aromatase (Homo sapiens)) was “inactive” each time.

For the compound `Cc1cc2nc3c(=O)[nH]c(=O)nc-3n(C[C@H](O)[C@H](O)[C@H](O)COP(=O)(O)OP(=O)(O)OC[C@H]3O[C@@H](n4cnc5c(N)ncnc54)[C@H](O)[C@@H]3O)c2cc1C`, the Potency result (in test [1]; in [2]; in test [5]; in test [6]; in test [7]; with Aromatase (Homo sapiens)) was “inactive” throughout. Further, in test [4], the Potency was 16.9 µM (active).

`CC(CCc1ccc(O)cc1)NCC(O)c1ccc(O)cc1` (stereo not drawn): the Potency result (in test [1]; in test [2]; in test [4]; in test [8]; in the test with Aromatase (Homo sapiens)) was “inactive” in each case.

`O=[N+]([O-])c1ccc(Oc2ccc(N=C=S)cc2)cc1`: the Potency in test [1] is 29.8 µM (active); in test [3] it was 0.848 µM [inconclusive] (active); with Aromatase (Homo sapiens) it was 26.6 µM (active). In addition, the Potency entry in test [2], in test [4] and in test [5] was “inactive” throughout.

As for `C=CC[C@@H]1/C=C(\C)C[C@H](C)C[C@H](OC)[C@H]2O[C@@](O)(C(=O)C(=O)N3CCCC[C@H]3C(=O)O[C@H](/C(C)=C/[C@@H]3CC[C@@H](O)[C@H](OC)C3)[C@H](C)[C@@H](O)CC1=O)[C@H](C)C[C@@H]2OC`, the Potency result in test [1], in test [2], in [4], in test [5], in [6] and in [7] was “inactive” throughout.

As to `CN1c2cc(O)c(N=NC(N)=O)cc2CC1S(=O)(=O)O` (stereo not drawn), the Potency result (in [1]; in [2]; in test [4]; in test [8]; in the test with Aromatase (Homo sapiens)) was “inactive” throughout.

For the compound `C=CCOc1ccc(CC(=O)O)cc1Cl`, the Potency result (in [1]; in test [2]; in [4]; in [7]; in test [8]; with Aromatase (Homo sapiens)) was “inactive” in each case. Moreover, the Potency is 3.79 µM [inconclusive] (active) in [5] and 0.266 µM (active) in [6].

In the case of `C=CCNC1=C2C[C@@H](C)C[C@H](OC)[C@H](O)[C@@H](C)/C=C(\C)[C@H](OC(N)=O)[C@@H](OC)/C=C\C=C(/C)C(=O)NC(=CC1=O)C2=O`, the Potency in test [1] was 0.335 µM (active); in test [7], 0.237 µM (active). Besides, the Potency result (in test [2]; in [4]; in test [5]; with Aromatase (Homo sapiens)) was “inactive” in each case.
